# In the supplement of paper PMC8728848:
# The entries come from a sample that favours the strongest signals as a whole.
# B1: Gal 8 (Homo sapiens), O00214_1 (protein)
# chain: MMLSLNNLQNIIYNPVIPFVGTIPDQLDPGTLIVIRGHVPSDADRFQVDLQNGSSMKPRADVAFHFNPRFKRAGCIVCNTLINEKWGREEITYDTPFKREKSFEIVIMVLKDKFQVAVNGKHTLLYGHRIGPEKIDTLGIYGKVNIHSIGFSFSSDLQSTQASSLELTEISRENVPKSGTPQLRLPFAARLNTPMGPGRTVVVKGEVNANAKSFNVDLLAGKSKDIALHLNPRLNIKAFVRNSFLQESWGEEERNITSFPFSPGMYFEMIIYCDVREFKVAVNGVHSLEYKHRFKELSSIDTLEINGDIHLLEVRSW
# Columns and labels:
# Experiment in all cases: glycan array binding signal (z-score within array); higher = stronger binding
# Conditions in all cases: glycan notation: IUPAC condensed, linker removed
# Fuc(a1-2)Gal(b1-3)GalNAc = molecular target: Fuc(a1-2)Gal(b1-3)GalNAc
# In short: (§1)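 The binding signal is a Z-score computed within each array. Data were drawn from 3228 arrays in the Consortium for Functional Glycomics database, restricted to those with a known protein sequence. Scores were averaged over arrays of the same protein sequence at different concentrations or buffers, and over linkers, and negative values can be taken as non-binding.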
# [1] = molecular target: Fuc(a1-2)Gal(b1-3)GlcNAc(b1-2)Man(a1-3)[Fuc(a1-2)Gal(b1-3)GlcNAc(b1-2)Man(a1-6)]Man(b1-4)GlcNAc(b1-4)GlcNAc
# In short: as §1
# [2] = molecular target: Fuc(a1-2)Gal(b1-4)GlcNAc(b1-2)[Fuc(a1-2)Gal(b1-4)GlcNAc(b1-4)]Man(a1-3)[Fuc(a1-2)Gal(b1-4)GlcNAc(b1-2)Man(a1-6)]Man(b1-4)GlcNAc(b1-4)GlcNAc
# In short: as §1
# [3] = molecular target: Fuc(a1-2)[Gal(a1-3)]Gal(b1-4)Glc
# In short: as §1
# [4] = molecular target: Fuc(a1-2)[Gal(a1-3)]Gal(b1-4)GlcNAc(b1-2)Man(a1-3)[Fuc(a1-2)[Gal(a1-3)]Gal(b1-4)GlcNAc(b1-2)Man(a1-6)]Man(b1-4)GlcNAc(b1-4)GlcNAc
# In short: as §1
# [5] = molecular target: Fuc(a1-2)[Gal(a1-3)]Gal(b1-4)[Fuc(a1-3)]GlcNAc
# In short: as §1
# [6] = molecular target: Fuc(a1-2)[GalNAc(a1-3)]Gal(b1-3)GlcNAc(b1-2)Man(a1-3)[Fuc(a1-2)[GalNAc(a1-3)]Gal(b1-3)GlcNAc(b1-2)Man(a1-6)]Man(b1-4)GlcNAc(b1-4)[Fuc(a1-6)]GlcNAc
# In short: as §1
# [7] = molecular target: Fuc(a1-2)[GalNAc(a1-3)]Gal(b1-4)GlcNAc(b1-2)Man(a1-3)[Fuc(a1-2)[GalNAc(a1-3)]Gal(b1-4)GlcNAc(b1-2)Man(a1-6)]Man(b1-4)GlcNAc(b1-4)GlcNAc
# In short: as §1
# [8] = molecular target: Fuc(a1-2)[GalNAc(a1-3)]Gal(b1-4)GlcNAc(b1-3)Gal(b1-4)GlcNAc
# In short: as §1
# [9] = molecular target: Fuc(a1-2)[GalNAc(a1-3)]Gal(b1-4)GlcNAc(b1-3)Gal(b1-4)GlcNAc(b1-3)Gal(b1-4)GlcNAc
# In short: as §1
# [10] = molecular target: Fuc(a1-3)[Gal(b1-4)]GlcNAc(b1-2)Man(a1-6)[Gal(b1-4)GlcNAc(b1-2)Man(a1-3)]Man(b1-4)GlcNAc(b1-4)GlcNAc
# In short: as §1
# Gal(a1-3)Gal = molecular target: Gal(a1-3)Gal
# In short: as §1
# [11] = molecular target: Gal(a1-3)Gal(b1-4)[Fuc(a1-3)]GlcNAc(b1-2)Man(a1-3)[Gal(a1-3)Gal(b1-4)[Fuc(a1-3)]GlcNAc(b1-2)Man(a1-6)]Man(b1-4)GlcNAc(b1-4)GlcNAc
# In short: as §1
# Gal(b1-2)Gal = molecular target: Gal(b1-2)Gal
# In short: as §1
# [12] = molecular target: Gal(b1-3)GalNAc(a1-3)[Fuc(a1-2)]Gal(b1-4)GlcNAc
# In short: as §1
# Gal(b1-3)GlcNAc = molecular target: Gal(b1-3)GlcNAc
# In short: as §1
# [13] = molecular target: Gal(b1-3)GlcNAc(b1-2)Man(a1-3)[Gal(b1-3)GlcNAc(b1-2)Man(a1-6)]Man(b1-4)GlcNAc(b1-4)[Fuc(a1-6)]GlcNAc
# In short: as §1
# [14] = molecular target: Gal(b1-3)GlcNAc(b1-3)Gal(b1-4)Glc
# In short: as §1
# [15] = molecular target: Gal(b1-3)GlcNAc(b1-3)GalNAc
# In short: as §1
# Gal(b1-4)Gal = molecular target: Gal(b1-4)Gal
# In short: as §1
# [16] = molecular target: Gal(b1-4)GlcNAc(b1-2)Man(a1-3)[Man(a1-6)]Man(b1-4)GlcNAc(b1-4)GlcNAc
# In short: as §1
# [17] = molecular target: Gal(b1-4)GlcNAc(b1-2)[Gal(b1-4)GlcNAc(b1-6)]Man(a1-6)[GlcNAc(b1-4)][Gal(b1-4)GlcNAc(b1-2)Man(a1-3)]Man(b1-4)GlcNAc(b1-4)GlcNAc
# In short: as §1
# [18] = molecular target: Gal(b1-4)GlcNAc(b1-3)Gal(b1-3)GlcNAc
# In short: as §1
# [19] = molecular target: Gal(b1-4)GlcNAc(b1-3)Gal(b1-4)Glc
# In short: as §1
# Gal3S6S(b1-4)GlcNAc6S = molecular target: Gal3S6S(b1-4)GlcNAc6S
# In short: as §1
# Gal6S(b1-4)Glc6S = molecular target: Gal6S(b1-4)Glc6S
# In short: as §1
# Gal6S(b1-4)GlcNAc = molecular target: Gal6S(b1-4)GlcNAc
# In short: as §1
# GalNAc6S(b1-4)GlcNAc = molecular target: GalNAc6S(b1-4)GlcNAc
# In short: as §1
# [20] = molecular target: Glc(a1-6)Glc(a1-6)Glc(a1-6)Glc
# In short: as §1
# Glc(b1-4)Glc = molecular target: Glc(b1-4)Glc
# In short: as §1
# Glc(b1-6)Glc = molecular target: Glc(b1-6)Glc
# In short: as §1
# GlcA(b1-3)Gal = molecular target: GlcA(b1-3)Gal
# In short: as §1
# [21] = molecular target: GlcNAc(b1-3)[GlcNAc(b1-4)][GlcNAc(b1-6)]GlcNAc
# In short: as §1
# [22] = molecular target: GlcNAc6S(b1-3)Gal(b1-4)GlcNAc
# In short: as §1
# [23] = molecular target: Man(a1-3)[Man(a1-6)]Man(a1-6)[Man(a1-2)Man(a1-3)]Man(b1-4)GlcNAc(b1-4)GlcNAc
# In short: as §1
# [24] = molecular target: Man(a1-3)[Man(a1-6)]Man(a1-6)[Man(a1-3)]Man
# In short: as §1
# [25] = molecular target: Man(a1-3)[Man(a1-6)]Man(a1-6)[Man(a1-3)]Man(b1-4)GlcNAc(b1-4)GlcNAc
# In short: as §1
# [26] = molecular target: Neu5Ac(a2-3)Gal(b1-3)GlcNAc6S
# In short: as §1
# [27] = molecular target: Neu5Ac(a2-3)Gal(b1-4)GlcNAc(b1-2)Man(a1-3)[GlcNAc(b1-2)Man(b1-4)GlcNAc(b1-2)Man(a1-6)]Man(b1-4)GlcNAc(b1-4)GlcNAc
# In short: as §1
# [28] = molecular target: Neu5Ac(a2-3)Gal(b1-4)GlcNAc(b1-2)Man(a1-3)[Neu5Ac(a2-6)Gal(b1-4)GlcNAc(b1-2)Man(a1-6)]Man(b1-4)GlcNAc(b1-4)GlcNAc
# In short: as §1
# [29] = molecular target: Neu5Ac(a2-3)Gal(b1-4)GlcNAc(b1-3)Gal(b1-4)GlcNAc
# In short: as §1
# [30] = molecular target: Neu5Ac(a2-3)Gal(b1-4)[Fuc(a1-3)]GlcNAc(b1-3)Gal
# In short: as §1
# [31] = molecular target: Neu5Ac(a2-3)Gal(b1-4)[Fuc(a1-3)]GlcNAc6S
# In short: as §1
# Neu5Ac(a2-3)GalNAc = molecular target: Neu5Ac(a2-3)GalNAc
# In short: as §1
# [32] = molecular target: Neu5Ac(a2-6)Gal(b1-4)GlcNAc(b1-2)Man(a1-3)[Gal(b1-4)GlcNAc(b1-2)Man(a1-6)]Man(b1-4)GlcNAc(b1-4)GlcNAc
# In short: as §1
# [33] = molecular target: Neu5Ac(a2-8)Neu5Ac(a2-8)Neu5Ac(a2-3)[GalNAc(b1-4)]Gal(b1-4)Glc
# In short: as §1
# [34] = molecular target: Neu5Gc(a2-3)Gal(b1-3)[Fuc(a1-4)]GlcNAc
# In short: as §1
# [35] = molecular target: Neu5Gc(b2-6)Gal(b1-4)GlcNAc
# In short: as §1
binder,measurement,setting,value
B1,glycan array binding signal (z-score),Fuc(a1-2)Gal(b1-3)GalNAc,-0.23
same,glycan array binding signal (z-score),[1],0.466
same,glycan array binding signal (z-score),[2],-1.24
same,glycan array binding signal (z-score),[3],3.1
same,glycan array binding signal (z-score),[4],2.33
same,glycan array binding signal (z-score),[5],-0.143
same,glycan array binding signal (z-score),[6],1.73
same,glycan array binding signal (z-score),[7],2.14
same,glycan array binding signal (z-score),[8],2.58
same,glycan array binding signal (z-score),[9],2.31
same,glycan array binding signal (z-score),[10],-0.273
same,glycan array binding signal (z-score),Gal(a1-3)Gal,-0.252
same,glycan array binding signal (z-score),[11],-0.137
same,glycan array binding signal (z-score),Gal(b1-2)Gal,-0.201
same,glycan array binding signal (z-score),[12],2.17
same,glycan array binding signal (z-score),Gal(b1-3)GlcNAc,-0.167
same,glycan array binding signal (z-score),[13],-0.63
same,glycan array binding signal (z-score),[14],0.084
same,glycan array binding signal (z-score),[15],-0.235
same,glycan array binding signal (z-score),Gal(b1-4)Gal,-0.099
same,glycan array binding signal (z-score),[16],0.003
same,glycan array binding signal (z-score),[17],-0.251
same,glycan array binding signal (z-score),[18],1.38
same,glycan array binding signal (z-score),[19],2.32
same,glycan array binding signal (z-score),Gal3S6S(b1-4)GlcNAc6S,-0.201
same,glycan array binding signal (z-score),Gal6S(b1-4)Glc6S,-0.094
same,glycan array binding signal (z-score),Gal6S(b1-4)GlcNAc,-0.172
same,glycan array binding signal (z-score),GalNAc6S(b1-4)GlcNAc,-0.215
same,glycan array binding signal (z-score),[20],-0.23
same,glycan array binding signal (z-score),Glc(b1-4)Glc,0.078
same,glycan array binding signal (z-score),Glc(b1-6)Glc,-0.234
same,glycan array binding signal (z-score),GlcA(b1-3)Gal,-0.219
same,glycan array binding signal (z-score),[21],-0.227
same,glycan array binding signal (z-score),[22],-0.585
same,glycan array binding signal (z-score),[23],2.31
same,glycan array binding signal (z-score),[24],-0.195
same,glycan array binding signal (z-score),[25],-0.16
same,glycan array binding signal (z-score),[26],2.19
same,glycan array binding signal (z-score),[27],-0.189
same,glycan array binding signal (z-score),[28],-0.225
same,glycan array binding signal (z-score),[29],-0.244
same,glycan array binding signal (z-score),[30],-0.243
same,glycan array binding signal (z-score),[31],-0.235
same,glycan array binding signal (z-score),Neu5Ac(a2-3)GalNAc,-0.201
same,glycan array binding signal (z-score),[32],-0.254
same,glycan array binding signal (z-score),[33],0.35
same,glycan array binding signal (z-score),[34],-0.233
same,glycan array binding signal (z-score),[35],-0.219
